Results taken from PubChem BioAssay (NCATS).
Results filed as inconclusive are left out. The source made the active and inactive calls. Unless noted, calls follow the shape of the dose curve; as a rule, active = well fitted curve in either direction with a large enough effect (not every such curve was filed as active); inconclusive = small, poorly fitted or top-dose-only effect, or another doubt; inactive = flat fitted curve, though single readings scatter.

What was measured:
[1] = biological target: Lysosomal acid glucosylceramidase (Homo sapiens) (UniProt P04062); test: Glucocerebrosidase-p2 (AID 348; in the data active = potency below about 10 µM; also: potency is read from the fitted curve at half-maximal effect); conditions: purified GBA, blue fluorogenic substrate, 40 min
Sequence of Lysosomal acid glucosylceramidase (Homo sapiens) (P04062 whole entry, looked up): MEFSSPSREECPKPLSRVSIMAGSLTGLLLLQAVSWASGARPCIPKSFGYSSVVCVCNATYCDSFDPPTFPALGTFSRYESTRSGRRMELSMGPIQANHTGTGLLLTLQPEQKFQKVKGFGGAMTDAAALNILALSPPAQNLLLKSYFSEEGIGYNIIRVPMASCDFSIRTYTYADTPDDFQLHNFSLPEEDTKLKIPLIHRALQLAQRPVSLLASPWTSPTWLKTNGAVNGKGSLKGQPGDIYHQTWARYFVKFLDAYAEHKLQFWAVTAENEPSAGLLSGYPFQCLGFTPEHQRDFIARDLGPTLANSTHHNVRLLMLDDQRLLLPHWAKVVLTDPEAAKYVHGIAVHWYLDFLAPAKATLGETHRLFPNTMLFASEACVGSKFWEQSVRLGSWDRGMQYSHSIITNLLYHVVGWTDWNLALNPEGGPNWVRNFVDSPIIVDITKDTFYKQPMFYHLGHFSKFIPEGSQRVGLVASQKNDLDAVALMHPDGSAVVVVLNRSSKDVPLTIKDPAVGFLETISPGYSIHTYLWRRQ
Procedure, shortened: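 Compounds titrated from 0.6 nM upwards against 0.2 nM enzyme in pH 5.9 citric acid/KH2PO4, taurocholate, tween-20; blue fluorogenic substrate 80 uM, 40 min room temperature, stopped and read Ex 365/Em 440 for AC50.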

[2] = AP1 Signaling Pathway (AID 357); conditions: ME-180 AP-1-bla reporter, EGF-induced, beta-lactamase ratio, 5 h; at 7.69 µM (top of the series) unless noted;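 also: ME-180 reporter cells stimulated with EGF at its EC50 level; % is scaled to controls: 0 for no effect and ±100 for the full control effect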
Procedure, shortened: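 AP-1-bla ME-180 cells, Opti-MEM + 0.5% dialyzed FBS, plated overnight 37 °C. Cpd titration + EC50 EGF, 5 h 37 °C. CCF4 2.5 h RT; ex 405, em 460/530 ratio → %activity, AC50.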

[3] = NFAT Signaling Pathway (AID 444); conditions: Jurkat NFAT-bla M1, carbachol, beta-lactamase ratio, 5 h; at 7.69 µM (top of the series) unless noted;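 also: carbachol stimulus at about its EC50 of 1 µM final; % is scaled to controls: 0 for no effect and ±100 for the full control effect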
Procedure, shortened: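 Jurkat cells with NFAT-driven β-lactamase reporter and co-expressed M1 receptor, stimulated with carbachol (final 1 uM, ~EC50), compound titration, 5 h at 37 °C. CCF4 loaded 1 h at RT; 460/530 nm ratio gave %activity and AC50.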

[4] = Stat Signaling Pathway (AID 446); conditions: ME-180 SIE beta-lactamase reporter, IL-6 stimulated, 5 h; at 7.69 µM (top of the series) unless noted;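 also: ME-180 cervical cancer cells given 40 pM IL-6 alongside compound; SIE-controlled beta-lactamase reporter measured as 460/530 nm FRET emission ratio; % is scaled to controls: 0 for no effect and ±100 for the full control effect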
Procedure, shortened: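 IL-6/STAT signaling read in ME-180 cells via an SIE beta-lactamase reporter. Stimulus was 40 pM IL-6 (its AC50) for 5 hrs, so both activation and inhibition register.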

[5] = biological target: Glucocorticoid receptor (Homo sapiens) (UniProt P04150); test: GR-GFP Redistribution (AID 450;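 active = compounds whose dose series gives a full or clear partial fitted curve of increased nuclear translocation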; also: potency is read from the fitted curve at half-maximal effect); conditions: U2OS GR-GFP nuclear translocation, laser cytometry, 2 h
Sequence of Glucocorticoid receptor (Homo sapiens) (P04150 whole entry, looked up, the tested form may be a part): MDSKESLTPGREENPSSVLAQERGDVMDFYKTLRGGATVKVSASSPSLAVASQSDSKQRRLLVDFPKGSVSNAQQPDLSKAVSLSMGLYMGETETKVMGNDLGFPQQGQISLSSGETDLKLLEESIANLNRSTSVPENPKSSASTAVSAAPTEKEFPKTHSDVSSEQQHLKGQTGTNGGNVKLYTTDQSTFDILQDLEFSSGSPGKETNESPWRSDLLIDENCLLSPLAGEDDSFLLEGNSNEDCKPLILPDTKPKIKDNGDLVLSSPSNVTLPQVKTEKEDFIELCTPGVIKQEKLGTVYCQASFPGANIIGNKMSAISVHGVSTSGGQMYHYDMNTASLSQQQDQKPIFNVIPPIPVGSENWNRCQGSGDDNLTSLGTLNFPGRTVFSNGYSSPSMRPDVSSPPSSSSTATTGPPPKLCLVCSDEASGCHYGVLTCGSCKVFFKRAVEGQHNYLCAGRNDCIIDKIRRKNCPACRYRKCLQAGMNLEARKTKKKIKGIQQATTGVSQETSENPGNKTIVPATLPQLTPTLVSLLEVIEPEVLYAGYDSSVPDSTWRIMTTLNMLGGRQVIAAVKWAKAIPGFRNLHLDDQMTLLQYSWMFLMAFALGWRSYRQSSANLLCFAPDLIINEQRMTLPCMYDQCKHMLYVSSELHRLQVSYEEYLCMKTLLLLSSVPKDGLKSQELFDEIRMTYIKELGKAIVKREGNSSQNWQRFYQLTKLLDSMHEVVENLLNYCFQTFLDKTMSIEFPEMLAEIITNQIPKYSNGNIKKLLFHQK

[6] = biological target: Mitogen-activated protein kinase 10 (Mus musculus) (UniProt Q61831); test: JNK3 AlphaScreen Assay (AID 530); conditions: JNK3 lysate, c-Jun phosphorylation; series mostly up to 11.4 µM;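 also: kinase came from lysate of stimulated human HepG2 cells; signal reports phosphorylation of biotinylated GST-cJun 1-79 at Ser73 with 10 µM ATP; % is scaled to controls: 0 for no effect and ±100 for the full control effect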
Procedure, shortened: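 qHTS format: compounds tested as titrations against IL-1beta/TNF-alpha-activated HepG2 lysate JNK3 with biotin-GST-cJun substrate and 10 uM ATP at room temperature. Loss of anti-phospho-cJun AlphaScreen signal indicates inhibition.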

[7] = biological target: 3',5'-cyclic-AMP phosphodiesterase 4B (Homo sapiens) (UniProt Q07343); test: qHTS Assay for Inhibitors of PDE-IV (AID 607; active = well fitted activation curve with a large enough effect in the main read-out, with a control signal flat, not every such curve was filed as active; also: % of control where 0% means no effect); conditions: HEK293 ACTOne CNG channel cells, membrane potential fluorescence; series mostly up to 22.9 µM
Sequence of 3',5'-cyclic-AMP phosphodiesterase 4B (Homo sapiens) (Q07343 whole entry, looked up): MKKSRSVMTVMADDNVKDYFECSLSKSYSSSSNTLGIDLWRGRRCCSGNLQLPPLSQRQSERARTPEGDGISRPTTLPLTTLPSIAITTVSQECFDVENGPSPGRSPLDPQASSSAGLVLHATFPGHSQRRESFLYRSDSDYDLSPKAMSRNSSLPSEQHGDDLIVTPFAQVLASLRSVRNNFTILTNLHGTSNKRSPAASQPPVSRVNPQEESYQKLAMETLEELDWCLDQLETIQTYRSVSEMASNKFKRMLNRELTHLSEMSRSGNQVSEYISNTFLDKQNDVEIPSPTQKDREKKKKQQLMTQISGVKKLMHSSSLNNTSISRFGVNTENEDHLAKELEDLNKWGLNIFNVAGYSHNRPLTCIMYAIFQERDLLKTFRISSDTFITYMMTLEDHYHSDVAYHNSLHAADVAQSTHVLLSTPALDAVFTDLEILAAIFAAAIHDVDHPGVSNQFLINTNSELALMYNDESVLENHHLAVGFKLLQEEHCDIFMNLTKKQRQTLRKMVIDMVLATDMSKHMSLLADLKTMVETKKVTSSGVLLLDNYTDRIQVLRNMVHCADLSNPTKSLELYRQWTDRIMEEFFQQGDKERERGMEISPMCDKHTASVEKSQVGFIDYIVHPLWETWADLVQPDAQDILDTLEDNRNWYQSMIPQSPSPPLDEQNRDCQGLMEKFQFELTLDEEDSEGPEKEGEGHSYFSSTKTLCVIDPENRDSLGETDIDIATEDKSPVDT
Procedure, shortened: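 Live HEK293 cells with a modified cyclic nucleotide-gated (CNG) channel report intracellular cAMP via membrane-potential dye fluorescence (ex 535/em 590 nm). Endogenous PDE-IV was targeted. Compounds were tested at up to 22.9 uM final; RO 20-1724 100 uM served as control.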

[8] = biological target: Glucocorticoid receptor (Homo sapiens) (UniProt P04150); test: GR-EFC Redistribution (AID 451; calls by dose curve; also: potency is read from the fitted curve at half-maximal effect); conditions: CHO-K1 GR-EFC translocation, beta-gal luminescence, 2 h
Procedure, shortened: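 CHO-K1 cells expressing nuclear EA and GR-ED fragments of b-gal; compounds titrated up to 46 uM final, 2 h at 37 C. GR nuclear translocation read as complemented b-gal luminescence after 1 h RT detection.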

[9] = biological target: Cytochrome P450 2C9 (Homo sapiens) (UniProt P11712); test: qHTS Assay for Inhibitors and Substrates of Cytochrome P450 2C9 (AID 883; active = well fitted curve in the direction sought with a large enough effect; an effect the other way counts as inactive or inconclusive; also: % is scaled to controls: 0 for no effect and ±100 for the full control effect; nearly all actives have a fitted effect of over 60% in size); conditions: recombinant CYP2C9, luciferin-H luminescence, 60 min; series mostly up to 11.4 µM
Sequence of Cytochrome P450 2C9 (Homo sapiens) (P11712 whole entry, looked up): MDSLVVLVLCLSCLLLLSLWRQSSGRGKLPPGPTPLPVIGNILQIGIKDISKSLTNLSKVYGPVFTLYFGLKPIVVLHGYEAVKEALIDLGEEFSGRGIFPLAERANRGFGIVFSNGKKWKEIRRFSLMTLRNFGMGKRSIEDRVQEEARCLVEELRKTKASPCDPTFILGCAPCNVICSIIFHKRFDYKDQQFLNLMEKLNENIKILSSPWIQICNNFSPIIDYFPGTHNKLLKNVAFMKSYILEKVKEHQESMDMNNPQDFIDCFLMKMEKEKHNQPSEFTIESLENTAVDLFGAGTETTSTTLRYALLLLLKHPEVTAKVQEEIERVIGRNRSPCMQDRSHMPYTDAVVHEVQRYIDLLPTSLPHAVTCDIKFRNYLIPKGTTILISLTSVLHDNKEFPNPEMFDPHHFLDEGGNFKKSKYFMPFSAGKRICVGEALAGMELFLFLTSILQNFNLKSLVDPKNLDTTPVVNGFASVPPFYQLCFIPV
Procedure, shortened: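 Signal: luciferase luminescence reporting luciferin produced by CYP2C9. Conditions: 10nM enzyme, Luciferin-H 100uM at KM, 25mM KPO4, 37C, 60 min NADPH-driven reaction. Reference: 57uM sulphaphenazole as 100% inhibition.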

[10] = biological target: Cytochrome P450 3A4 (Homo sapiens) (UniProt P08684); test: qHTS Assay for Inhibitors and Substrates of Cytochrome P450 3A4 (AID 884; active = well fitted curve in the direction sought with a large enough effect; an effect the other way counts as inactive or inconclusive; also: % is scaled to controls: 0 for no effect and ±100 for the full control effect; nearly all actives have a fitted effect of over 50% in size); conditions: recombinant CYP3A4, Luciferin-PPXE luminescence; series mostly up to 57.1 µM
Sequence of Cytochrome P450 3A4 (Homo sapiens) (P08684 whole entry, looked up): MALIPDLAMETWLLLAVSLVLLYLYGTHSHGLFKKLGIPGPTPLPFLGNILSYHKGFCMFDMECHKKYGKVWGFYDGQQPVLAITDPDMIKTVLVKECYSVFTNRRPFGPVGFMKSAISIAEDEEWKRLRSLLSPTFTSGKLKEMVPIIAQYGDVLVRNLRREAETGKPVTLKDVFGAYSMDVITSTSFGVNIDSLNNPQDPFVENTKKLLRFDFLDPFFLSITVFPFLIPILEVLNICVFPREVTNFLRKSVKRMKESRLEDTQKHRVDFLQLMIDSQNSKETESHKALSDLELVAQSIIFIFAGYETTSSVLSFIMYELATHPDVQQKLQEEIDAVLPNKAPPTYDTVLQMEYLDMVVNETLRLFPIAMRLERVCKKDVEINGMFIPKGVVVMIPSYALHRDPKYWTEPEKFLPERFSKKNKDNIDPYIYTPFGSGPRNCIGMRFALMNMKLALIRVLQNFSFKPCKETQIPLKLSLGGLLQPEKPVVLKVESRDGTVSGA
Procedure, shortened: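 20 nM human CYP3A4 with 25 uM Luciferin-PPXE (at KM) in 200 mM KPO4, preincubated 10 min with compound; NADPH regeneration started a 60 min RT reaction. Luciferin detected by luminescence, normalized to 57 uM ketoconazole as full inhibition.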

[11] = biological target: Cytochrome P450 2D6 (Homo sapiens) (UniProt P10635); test: qHTS Assay for Inhibitors and Substrates of Cytochrome P450 2D6 (AID 891; active = well fitted curve in the direction sought with a large enough effect; an effect the other way counts as inactive or inconclusive;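 also: luciferin methyl ether substrate demethylated by CYP2D6 with NADPH regeneration; % is scaled to controls: 0 for no effect and ±100 for the full control effect; nearly all actives have a fitted effect of over 60% in size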); conditions: recombinant CYP2D6, luciferin-ME EGE luminescence; series mostly up to 11.4 µM
Sequence of Cytochrome P450 2D6 (Homo sapiens) (P10635 whole entry, looked up): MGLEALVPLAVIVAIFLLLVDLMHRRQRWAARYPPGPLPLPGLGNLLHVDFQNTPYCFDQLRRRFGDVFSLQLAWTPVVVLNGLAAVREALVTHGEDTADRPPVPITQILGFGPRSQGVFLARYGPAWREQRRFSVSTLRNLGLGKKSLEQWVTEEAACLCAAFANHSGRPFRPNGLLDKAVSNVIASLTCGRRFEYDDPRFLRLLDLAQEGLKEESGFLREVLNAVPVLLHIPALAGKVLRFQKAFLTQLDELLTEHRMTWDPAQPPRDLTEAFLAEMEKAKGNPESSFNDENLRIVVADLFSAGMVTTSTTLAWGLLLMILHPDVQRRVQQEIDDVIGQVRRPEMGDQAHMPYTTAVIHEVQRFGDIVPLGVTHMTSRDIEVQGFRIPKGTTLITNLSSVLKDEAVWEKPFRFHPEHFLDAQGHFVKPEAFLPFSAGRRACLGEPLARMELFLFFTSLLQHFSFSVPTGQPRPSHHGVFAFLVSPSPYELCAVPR
Procedure, shortened: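 Human CYP2D6 (5 nM) with 30 uM Luciferin-ME EGE (at Km) in 100 mM KPO4, compound preincubated 10 min, then NADPH regeneration system for 60 min at room temperature. Luciferin read by luminescence; normalized to 1.43 uM quinidine.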

[12] = biological target: Cytochrome P450 2C19 (Homo sapiens) (UniProt P33261); test: qHTS Assay for Inhibitors and Substrates of Cytochrome P450 2C19 (AID 899; active = well fitted curve in the direction sought with a large enough effect; an effect the other way counts as inactive or inconclusive; also: % is scaled to controls: 0 for no effect and ±100 for the full control effect; nearly all actives have a fitted effect of over 60% in size); conditions: recombinant CYP2C19, luciferin-H EGE luminescence; series mostly up to 11.4 µM
Sequence of Cytochrome P450 2C19 (Homo sapiens) (P33261 whole entry, looked up): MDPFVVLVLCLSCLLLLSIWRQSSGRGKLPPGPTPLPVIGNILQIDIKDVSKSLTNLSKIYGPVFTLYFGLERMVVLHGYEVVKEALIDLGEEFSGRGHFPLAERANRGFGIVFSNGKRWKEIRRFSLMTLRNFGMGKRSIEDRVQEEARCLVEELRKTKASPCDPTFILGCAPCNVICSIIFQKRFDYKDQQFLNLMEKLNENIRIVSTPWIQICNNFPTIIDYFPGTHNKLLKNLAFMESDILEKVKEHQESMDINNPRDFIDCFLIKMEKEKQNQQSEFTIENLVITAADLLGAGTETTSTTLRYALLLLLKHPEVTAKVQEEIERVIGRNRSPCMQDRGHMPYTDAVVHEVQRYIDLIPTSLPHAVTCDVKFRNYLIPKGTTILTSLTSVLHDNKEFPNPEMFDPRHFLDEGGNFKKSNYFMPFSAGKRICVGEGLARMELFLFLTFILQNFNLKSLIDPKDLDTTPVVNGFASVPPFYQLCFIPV
Procedure, shortened: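 Signal comes from luciferase acting on luciferin released by CYP2C19-mediated hydroxylation of Luciferin-H EGE, 10uM (KM). Assay mix: 5nM enzyme, 50mM KPO4; 60 min at 37C with NADPH regeneration. Data normalized against 57uM ketoconazole.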

[13] = biological target: Cytochrome P450 3A4 (Homo sapiens) (UniProt P08684); test: qHTS Assay for Activators of Cytochrome P450 3A4 (AID 885; active = well fitted curve in the direction sought with a large enough effect; an effect the other way counts as inactive or inconclusive; also: nearly all actives have a fitted effect of over 65% in size); conditions: recombinant CYP3A4, Luciferin-PPXE luminescence, 60 min; series mostly up to 11.4 µM
Procedure, shortened: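 Quantitative HTS format: compounds preincubated with 20nM human CYP3A4 and Luciferin-PPXE substrate at KM, reaction started by NADPH regeneration, stopped after 60 min, luciferase luminescence read 20 min later.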

[14] = qHTS Assay for Identification of Small Molecule Agonists for Hypoxia Response Element Signaling Pathway (AID 914; active = well fitted activation curve with a large enough effect in the signal ratio, with a control signal flat, not every such curve was filed as active; the % refers to the signal ratio; also: % of control where 0% means no effect); conditions: ME-180 HRE-bla reporter, beta-lactamase ratio, CoCl2, 17 h; activation: hits give high values
Procedure, shortened: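 ME-180 cells carrying an HRE-driven beta-lactamase reporter were treated with compounds in a titration series plus an EC50 level of CoCl2 for 17 h at 37 degrees Celsius; CCF4 readout as the 460nm/530nm ratio gave AC50 values.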

O=C(O)CC(CC(=O)O)C(=O)O
inactive: Potency [1] > 11.4 µM | activity change, negative = inhibition [2] -1.11% | activity change, negative = inhibition [3] 8.83% | activity, negative = inhibition [4] 7.1% | Potency [5] > 46 µM | Potency [6] | Potency [7]

Cc1cc2cc3c(=O)[nH]c(=O)[nH]c3nc2cc1C
inactive: Potency [1] > 11.4 µM | activity change, negative = inhibition [2] -6.37% | activity change, negative = inhibition [3] 11.7% | Potency [5] > 46 µM | Potency [8] > 9.22 µM | Potency [6] | Potency [7]

O=S(=O)(O)c1cc(S(=O)(=O)O)c2c(N=Nc3cccc4ccccc34)c(O)ccc2c1
inactive: Potency [1] > 11.4 µM | activity change, negative = inhibition [2] 4.87% | activity change, negative = inhibition [3] 21.1% | activity, negative = inhibition [4] 5.07% | Potency [5] > 46 µM | Potency [8] > 9.22 µM | Potency [7] | Potency [9] | activity change, negative = inhibition [10] -5.78% [at 11.4 µM] | Potency [11] | Potency [12]

C[C@@H]1CCCC(CC(=O)O)(CC(=O)O)C1
inactive: Potency [1] > 11.4 µM | activity change, negative = inhibition [2] -2.04% | activity change, negative = inhibition [3] -0.409% | activity, negative = inhibition [4] 6.41% | Potency [5] > 46 µM | Potency [6] | Potency [7]

Cc1noc(C)c1C(=O)N1CCC2(CC1)CN(c1cccc(-c3ccccc3)c1)C2
inactive: Potency [1] > 11.4 µM | activity change, negative = inhibition [2] -13.8% | activity change, negative = inhibition [3] 5.64% | activity, negative = inhibition [4] -11.6% | Potency [8] > 46 µM | Potency [6] | Potency [7]

C[C@H](CC(=O)O)C(C(=O)O)C(=O)O
inactive: Potency [1] > 11.4 µM | activity change, negative = inhibition [2] -3.69% | activity change, negative = inhibition [3] -5.24% | activity, negative = inhibition [4] -3.1% | Potency [5] > 46 µM | Potency [6] | Potency [7]

CCOC(=O)Cn1c(C(F)(F)F)nc2nc(Cl)c(Cl)nc21
inactive: Potency [1] > 11.4 µM | activity change, negative = inhibition [2] 6.84% | activity change, negative = inhibition [3] -10.5% | Potency [5] > 46 µM | Potency [8] > 9.22 µM | Potency [6]

N#CCCn1c(=O)c(-c2cc(F)cc(F)c2)nc2cnc(Oc3cccc(Cl)c3)nc21
inactive: Potency [1] > 11.4 µM | activity change, negative = inhibition [2] -12.5% | activity change, negative = inhibition [3] -4.95% | activity, negative = inhibition [4] 12.5% | Potency [5] > 9.22 µM | Potency [8] > 46 µM | Potency [7] | Potency [13]

OC[C@@H]1CCC[C@H](n2cnc3c(=S)nc[nH]c32)O1
inactive: Potency [1] > 11.4 µM | activity change, negative = inhibition [2] 1.32% | activity change, negative = inhibition [3] 24.8% | Potency [5] > 46 µM | Potency [8] > 9.22 µM | Potency [6]

C[n+]1cccc(/C=C\c2ccc3cccc(O)c3n2)c1
inactive: Potency [1] > 11.4 µM | activity change, negative = inhibition [2] -0.115% | activity change, negative = inhibition [3] 10.1% | activity, negative = inhibition [4] 3.53% | Potency [8] > 9.22 µM | Potency [6] | Potency [7]

OCCCNCc1ccncc1
inactive: Potency [1] > 11.4 µM | activity change, negative = inhibition [2] -2.93% | activity change, negative = inhibition [3] 5.43% | activity, negative = inhibition [4] -6.9% | Potency [5] > 46 µM | Potency [6] | Potency [7] | activation [14] 1.84%

Nc1nc(N)nc(CC(=O)O)n1
inactive: Potency [1] > 11.4 µM | activity change, negative = inhibition [2] 5.1% | activity change, negative = inhibition [3] 15.8% | activity, negative = inhibition [4] 0.411% | Potency [8] > 9.22 µM | Potency [6] | Potency [7]

CCN(CC)CCN1C(=O)c2cccc3cc(N)cc(c23)C1=O
inactive: Potency [1] > 11.4 µM | activity change, negative = inhibition [2] 25.3% | activity change, negative = inhibition [3] -6.74% | Potency [5] > 46 µM | Potency [8] > 9.22 µM | Potency [6] | Potency [7]

O=C(O)c1ccc(NCc2nc3cc4ccccc4cc3[nH]2)cc1
inactive: Potency [1] > 11.4 µM | activity change, negative = inhibition [2] -5.67% | activity change, negative = inhibition [3] 14.2% | activity, negative = inhibition [4] -2.42% | Potency [8] > 9.22 µM | Potency [6] | Potency [7]

CN1CCC[C@@H]1c1cccnc1.O=C(O)c1ccccc1O.O=C([OH2+])c1ccccc1O.O=C([OH2+])c1ccccc1O.[Mn]
inactive: Potency [1] > 11.4 µM | activity change, negative = inhibition [2] 10.8% | activity change, negative = inhibition [3] -9.45% | activity, negative = inhibition [4] 17.5% | Potency [6] | Potency [7]

O=S(=O)(O)c1cc(O)c2c(O)c(N=Nc3cccc4ccccc34)c(S(=O)(=O)O)cc2c1
inactive: Potency [1] > 11.4 µM | activity change, negative = inhibition [2] -2.93% | activity change, negative = inhibition [3] -6.39% | activity, negative = inhibition [4] 4.42% | Potency [5] > 46 µM | Potency [8] > 9.22 µM | Potency [7] | activation [14] -26.6%
